# Screening results as filed in PubChem BioAssay.
# This is a sample that favours compounds with a hit; in the whole collection about 6.2% have one here.
# Mot1-301 SUMO = inhibitors of SUMOylation pathway: yeast Mot1-301 growth rescue; S. cerevisiae Mot1-301 growth rescue, ATP luminescence, 38.5C; percent above DMSO median, 100 means doubled; growth rescue, % at 18.8 µM; 320,000 tested, 1% active; AID 2716;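 active means every valid replicate shows activation above 250% relative to neutral control wells; inactive means the rest, any valid replicate at or below 250%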;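 further: OY570 slx delta 5 strain wells were the positive control but not used for scaling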
# Cardio protect = myocardial damage modulation in H9c2 cells; AID 588492; H9c2 cardiomyocytes, H2O2 injury protection, ATPLite, 2 h; 360,000 tested, 0.63% active; protection from H2O2 cell death, % at 20 µM;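 active means compounds giving at least 50% protection of heart cells from peroxide-induced death in the single-dose screen, raw or plate-pattern-corrected value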;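 further: 0% = DMSO wells with peroxide and 100% = DMSO wells without peroxide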
# AI-2 QS modul = Vibrio harveyi AI-2 quorum sensing modulation; AID 2094; 300,000 tested, 0.4% active; activity change, % at 7.5 µM; Vibrio harveyi JMH597 AI-2 luminescence/OD600 ratio, 9 h; active compounds read low; strain lacks LuxN and CqsS sensors; 0 = neutral-control median; in the data active means activity change below about -75%, passing the limit was not always enough; inconclusive means no clear call, values can overlap the other calls;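 further: luminescence divided by OD600 gain over 9 h not by final OD600 alone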
# AHR act = activates the human aryl hydrocarbon receptor; P35869; AHR-responsive luciferase reporter cells, luminescence; activation, % at 5 µM; 320,000 tested, 2.5% active; in the data active means activation above about 47%;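 further: 0% = vehicle wells and 100% = reference agonist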
# NR3A LBD binder = modulators (binders) of human NR3A ligand-binding domain. NR3A LBD differential scanning fluorimetry, Tm shift; 0% = protein alone, 100% = glycine-bound protein. AID 1259313. Tm shift relative to glycine control, % at 25 µM. 340,000 tested, 2.5% active;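 active means melting temperature shift of at least 10% of the positive control shift, at one fixed dose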
# NTR1 agonist = NTR1 (human) agonism | P30989 | NTR1-U2OS beta-arrestin-GFP spot imaging, agonist mode | activation, % at 20 µM | 330,000 tested, 0.17% active;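 active means activation at or above 40% of the spot to cytoplasm intensity ratio, with at least 20 cells analyzed; inconclusive means wells under 20 cells, flagged as cytotoxic or low count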;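 further: 0% = DMSO without peptide and 100% = 100 nM NTR1 peptide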
# Target sequence (P30989 whole entry, looked up): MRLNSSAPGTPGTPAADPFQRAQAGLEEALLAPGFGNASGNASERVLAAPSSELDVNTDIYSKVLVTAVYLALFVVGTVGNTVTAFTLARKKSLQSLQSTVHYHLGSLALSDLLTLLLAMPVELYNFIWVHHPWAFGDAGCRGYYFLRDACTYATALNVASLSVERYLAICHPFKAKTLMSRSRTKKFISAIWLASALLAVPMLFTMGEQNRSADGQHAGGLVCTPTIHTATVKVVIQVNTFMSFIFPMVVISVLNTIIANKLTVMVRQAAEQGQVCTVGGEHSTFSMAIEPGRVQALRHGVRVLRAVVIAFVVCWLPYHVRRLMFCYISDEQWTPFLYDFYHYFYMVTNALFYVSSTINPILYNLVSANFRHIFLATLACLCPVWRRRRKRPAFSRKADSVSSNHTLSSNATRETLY
# * hit, by the source's call; ? = inconclusive; . = not tested or not shown.
SMILES,Mot1-301 SUMO,Cardio protect,AI-2 QS modul,AHR act,NR3A LBD binder,NTR1 agonist
CCS(=O)(=O)Nc1ccc(-c2nnc(SCC(=O)c3cccc(OC)c3)o2)cc1,414,0,11,20,2,2
Cc1cc2c(OCC(O)CNC(C)(C)C)cccc2[nH]1 (stereo not given),0,-2,22,11,0,-1
C=CCNC(=S)N/N=C/c1ccc(-c2cccc([N+](=O)[O-])c2)o1,8,4,10,4,-3,1
CCC(=O)Oc1ccc2c(C)cc(=O)oc2c1C,11,59*,14,1,-3,0
CCCn1c(=O)n(C)c(=O)c2c(SCC(=O)Nc3cc(C)on3)nc(C(C)(C)C)nc21,0,2,.,-3,0,10
O=[N+]([O-])c1ccc(C=CC=Cc2ccccc2)cc1,.,-4,.,.,.,.
COc1ccc(COc2cc(-c3cccc(OC)c3)nc3ccc(NC(=O)c4ccccc4)cc23)cc1,-8,47,15,4,0,1
O=C(Nc1cc(Br)c(O)c(Br)c1)c1cccc(NC(=O)c2ccco2)c1,-12,-3,56,6,23*,-1
CCc1cc(C(=O)NC2CCCc3c2cnn3-c2ccc(F)cc2F)no1 (stereo not given),.,-9,.,.,.,.
c1ccc(-c2nc(NCc3cccs3)c3ccccc3n2)cc1,8,-13,40,13,18*,9
O=C(CSc1nnc(-c2n[nH]c3ccccc23)n1-c1ccccc1)Nc1cccc(Cl)c1,-3,2,19,2,22*,21
Cc1ccc(C(C)C)cc1NC(=O)Nc1ccc([N+](=O)[O-])cc1,38,-20,62,20,25*,34
O=C(Cn1cc(S(=O)(=O)N2CCCC2)c(S(=O)(=O)N2CCCC2)c1)NCc1ccco1,3,-5,30,2,0,1
N#CC1=C(N)N2C(=C(C#N)C1c1ccc(Br)cc1)Nc1ccccc12 (stereo not given),86,.,0,44,23*,11
CN(CC(=O)Nc1cccc(C(F)(F)F)c1)C1=NS(=O)(=O)c2ccccc21,0,0,.,0,-2,-1
Cc1ccc(OC2CCN(C(=O)[C@H]3O[C@@H](n4ccc(N)nc4=O)[C@H](O)[C@@H]3O)CC2)cc1,.,6,.,.,.,.
O=[N+]([O-])c1ccc(C=NNc2ccccc2)cc1,.,-17,.,.,34*,.
COc1ccc(Nc2nc3ccccc3nc2NS(=O)(=O)c2cccs2)cc1,9,-14,19,-6,22*,5
COc1ccc(N2C(=O)[C@H]3[C@@H](C2=O)C2c4ccccc4C=NN2[C@H]3C(=O)C(C)(C)C)cc1 (stereo not given in full),16,3,.,-1,0,2
OCC1OC(n2cnc3c(SCc4ccccc4)nc(F)nc32)C(O)C1O (stereo not given),.,-1,.,.,-2,.
COc1ccccc1N(C(=O)c1snc(C(N)=O)c1N)C(C(=O)NCc1ccccc1)c1ccc(O)cc1 (stereo not given),.,2,10,.,0,1
COc1cc(OC)cc(-c2cc(NC(C)=O)n[nH]2)c1,11,8,20,46,2,0
Cc1ccccc1NC(=O)CC1S/C(=N/c2nccs2)N(C)C1=O (stereo not given),-18,3,23,14,-2,1
COc1ccccc1NC(=O)CCS(=O)(=O)c1cc2c(cc1Cl)NC(=O)CO2,2,7,.,2,2,-1
Cc1ccc2nc(SCC(=O)OCc3ccccc3)nc(=O)n2c1,-19,10,50,1,1,1
SMILES,Mot1-301 SUMO,Cardio protect,AI-2 QS modul,AHR act,NR3A LBD binder,NTR1 agonist
CCOc1cccc2sc(N(CCN(CC)CC)C(=O)c3cccc(N4C(=O)CCC4=O)c3)nc12,290*,4,23,3,3,2
COc1cccc(C(O)c2nc(-c3cccc(F)c3)cs2)c1 (stereo not given),.,-2,.,.,.,.
C[C@@H]1CN([C@H](C)CO)C(=O)CCCn2cc(nn2)CO[C@H]1CN(C)C(=O)Nc1ccc(F)cc1,.,0,.,.,.,.
Cc1[nH]c2ccc(-c3nnc(SCC(=O)c4ccc(F)cc4)o3)cc2c1C,7,1,27,7,29*,3
O=C1COc2ccc(S(=O)(=O)N3CCN(c4ccccc4F)CC3)cc2N1,.,-10,5,-4,12*,0
CCN(CC(=O)Nc1c(F)cccc1F)C(=O)C1CCN(C(=O)Nc2ccccc2)CC1,-14,6,.,0,0,-1
Cc1cc(C)n(-c2ccc(C(=O)Nc3cccc([N+](=O)[O-])c3)cc2)n1,9,-8,31,-15,19*,1
COc1cccc(C(=O)Nc2ccc(NC(=O)C3C4C=CC(C4)C3C(=O)O)cc2)c1 (stereo not given),-8,-5,30,73*,-2,-1
CCc1nc2c(OCC(=O)C(C)(C)C)cccn2c1N(C)C(=O)COc1ccccc1,.,-1,.,.,.,.
O=C(c1[nH]c(C(F)(F)F)nc1-c1ccccc1)N1CCOCC1,.,10,.,.,.,.
O=C(N/N=C/c1cccc(O)c1)c1ccc(NC(=O)c2cccc([N+](=O)[O-])c2)cc1,-21,38,28,5,27*,1
CC(C)n1c(O)c(N=NC(=O)C2COc3ccccc3O2)c2ccccc21 (stereo not given),-18,27,27,58*,-3,5
Cc1ccc(-c2cc(C(=O)Nc3sc4c(c3C(=O)NCc3ccco3)CCC4)[nH]n2)c(O)c1,-5,-2,-3,-2,21*,1
N#CC1=C(N)Oc2c(ccc3ccccc23)C1c1ccsc1 (stereo not given),-3,-2,2,59*,-10,-1
Oc1cccc2c(NC(=S)Nc3ccc(OC(F)F)cc3)cccc12,-4,-14,-2,30,11*,6
O=[N+]([O-])c1ccc(Nc2nc(N/N=C\c3ccc4c(c3)OCO4)nc(N3CCCCC3)n2)cc1,73,41,30,71*,13*,4
CC1CCCC(NC(=O)CSc2nnc(C(F)(F)F)n2C)C1C (stereo not given),-8,-3,.,-2,1,0
COc1ccc(CNc2nc3ccc(C)cc3s2)c(OC)c1OC,2,-1,-11,5,0,0
O=C(Nc1cc2c(cc1C(=O)O)OCCCO2)c1ccc(C(F)(F)F)cc1,-4,-2,22,73*,-15,1
O=C(O)C(=O)/C(=C\c1ccsc1)c1ccc2ccccc2n1,-8,-6,5,77*,2,0
CCN(CC)c1ccc(NC(=O)/C=C/c2cc(Br)ccc2OC)cc1,76,11,10,55*,-2,0
COc1ccc(NC(=O)CSc2ncn(-c3ccccc3)n2)cc1Cl,2,-3,14,3,28*,-2
Cn1nnnc1SC1CC(=O)N(c2ccccc2)C1=O (stereo not given),7,-19,25,-1,1,0
